# According to PubChem BioAssay AID623870 (Broad Institute, 2012):
# Out of some 390,000 compounds screened, about 2,600 (0.67%) were called active. The sample holds actives, similar compounds and a random draw of the others, so the mix is not that of the screen. Unmarked numbers belong to inactive results.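 How the source made its calls: active means mean inhibition of replicates at least 50% and at least half of replicates each reaching 50%; inconclusive means half or more replicates reach 50% but mean below 50%; inactive means the rest.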
# Molecular target: Transforming acidic coiled-coil-containing protein 3 (Homo sapiens) (UniProt Q9Y6A5)
# Assay: inhibitors of ARNT PAS-B binding to TACC3 – biochemical, AlphaScreen, single concentration, primary screen (AID 623870);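 further: 0% = complete ARNT plus TACC3 wells and 100% = ARNT alone without TACC3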
# Conditions: AlphaScreen His-ARNT PAS-B/GST-TACC3 binding, luminescence; at 9.99 µM; active compounds read high; TACC3 fragment carries E629A point mutation
row,Structure (SMILES),inhibition
1,CNC[C@@H]1OCCCC[C@H](C)Oc2ccc(NC(=O)Nc3ccc(OC)cc3)cc2C(=O)N([C@H](C)CO)C[C@@H]1C,-2.24%
2,C#CCOCCOCCOCCNc1nc(N2CCN(C(=O)[C@H](CCCCN)n3cc([C@@H](N)C(C)CC)nn3)CC2)nc(N2CCN(C(=O)[C@H](Cc3ccc(O)cc3)n3cc([C@@H](N)C(C)CC)nn3)CC2)n1 (some centres undefined),45.7% (active)
3,C#CCOCCOCCOCCNc1nc(N2CCN(C(=O)CCCCCCCCCCNC(=O)[C@H]([C@@H](C)CC)n3cc(CCCCN=C(N)N)nn3)CC2)nc(N2CCN(C(=O)CCCCCCCCCCNC(=O)[C@H](CO)n3cc(CCCSC)nn3)CC2)n1,9.17%
4,C[C@H](CO)N1C[C@H](C)[C@@H](CN(C)C)Oc2cc(C#Cc3ccccc3)ccc2S1(=O)=O,8.14%
5,CN(C[C@@H]1[C@H](c2ccccc2)[C@@H](CO)N1Cc1ccccn1)S(C)(=O)=O,29.6%
6,CC=Cc1ccc2n(c1=O)C[C@@H]1[C@@H](CO)[C@H](C(=O)NCC3CC3)[C@H]2N1C(=O)c1ccccc1 (mixture of isomers),-1.91%
7,COc1ccccc1-c1cnc2c(c1)C(=O)N([C@H](C)CO)C[C@H](C)[C@H](CN(C)Cc1cccnc1)O2,29.4%
8,C[C@@H]1CN([C@@H](C)CO)S(=O)(=O)c2ccc(C3=CCCC3)cc2O[C@H]1CN(C)C(=O)CC1CC1,3.76%
9,Cc1cccc(-c2ccc([C@@H]3[C@@H](CO)N4CCCCN(S(=O)(=O)c5cccs5)C[C@H]34)cc2)c1,14.3%
10,CCS(=O)(=O)Nc1ccc2c(c1)C(=O)N(C)[C@@H]1CC[C@H](CC(=O)N[C@H]3CCN(Cc4ccccc4)C3)O[C@@H]1CO2,4.57%
11,O=C(NCCCc1ccccc1)C(=O)NCC1OCCN1S(=O)(=O)c1ccccc1 (centres undefined),0.478%
12,C[C@@H]1CN([C@H](C)CO)C(=O)c2cc(C#CCN(C)C)cnc2O[C@@H]1CN(C)C(=O)Cc1cccnc1,-0.97%
13,CC[C@]1(O)C[C@@H]2CN(CCc3c([nH]c4ccccc34)[C@@](C(=O)OC)(c3cc4c(cc3OC)N(C)[C@H]3[C@@](O)(C(=O)OC)[C@H](OC(C)=O)[C@]5(CC)C=CCN6CC[C@]43[C@@H]65)C2)C1,16%
14,O=C(N[C@H]1CC[C@H](CCNS(=O)(=O)c2ccc(F)cc2)O[C@H]1CO)c1cccc(F)c1,3.52%
15,C[C@H]1CN([C@@H](C)CO)C(=O)c2cc(C3=CCCCC3)cnc2O[C@H]1CN(C)Cc1ccncc1,-9.48%
16,O=C(C[C@H]1CC[C@@H](NC(=O)Cc2cccnc2)[C@H](CO)O1)Nc1ccc(-c2ccccc2)cc1,-7.46%
17,CC(OC(=O)CN1C(=O)COc2ccccc21)C(=O)NCc1ccc(F)cc1 (centres undefined),-23.2%
18,CCC(=O)N1C[C@H]2[C@@H](c3ccccc31)[C@H](CO)N2Cc1ccccc1F,-4.33%
19,Cc1[nH]n(-c2cccc(Cl)c2)c(=O)c1/C=N/n1c(C)nc2ccccc2c1=O,46.7% (active)
20,COc1cc(CNCc2ccc(OC)c3ccccc23)cc(OC)c1OC,4.98%
21,Cn1c(N)c(C(=O)COC(=O)c2cnc(Cl)c(Cl)c2)c(=O)n(C)c1=O,45.8% (active)
22,CN1[C@@H]2c3ccc(-c4cccc(F)c4)c(=O)n3C[C@@H]2[C@@H](CO)[C@@H]1C(=O)NC1CCC1,-9.74%
23,COc1cc(C2C(C#N)=C(N)Oc3n[nH]c(-c4ccccn4)c32)cc(OC)c1OC (centres undefined),71.4% (active)
24,CO[C@H]1CN(C)C(=O)c2ccc(NC(C)=O)cc2OC[C@@H](C)N(C(=O)c2ccncc2)C[C@@H]1C,34.9%
25,CO[C@@H]1CN(C)C(=O)c2cc(NC(=O)C3CCOCC3)ccc2OC[C@H](C)N(Cc2cccnc2)C[C@@H]1C,-4.7%

row,Structure (SMILES),inhibition
1,Cc1cccc(NC(=O)C(C)N2C(=O)C3C4CC(C(Br)C4Br)C3C2=O)c1 (centres undefined),5.02%
2,CN(C)C(=O)C[C@@H]1CC[C@H]2[C@@H](COC[C@H](O)CN2C(=O)c2ccncc2)O1,-9.54%
3,O=C(C[C@@H]1C[C@@H]2c3cc(NS(=O)(=O)c4ccc(F)cc4)ccc3O[C@@H]2[C@H](CO)O1)NCc1ccccc1F,-1.77%
4,C[C@@H]1CN([C@@H](C)CO)C(=O)c2cc(C#CC3CCCCC3)cnc2O[C@H]1CN(C)S(=O)(=O)c1ccccc1,10.2%
5,CC(NC(=O)c1ccco1)C(=O)Nc1nc(-c2ccccn2)cs1 (centres undefined),65.4% (active)
6,O=C(C[C@@H]1CC[C@@H]2[C@H](COC[C@@H](O)CN2Cc2ccc(Cl)cc2)O1)NCc1ccccc1Cl,1.65%
7,COc1ccc(CC(=O)N/N=C(\C)c2ccccn2)cc1,65.8% (active)
8,COCC(=O)Nc1ccc2c(c1)OC[C@@H](C)N(C(=O)c1cnccn1)C[C@H](C)[C@H](OC)CN(C)C2=O,-8.24%
9,C/C=C/c1cnc2c(c1)C(=O)N([C@H](C)CO)C[C@H](C)[C@@H](CN(C)S(=O)(=O)c1ccccc1F)O2,-4.04%
10,C[C@@H]1CN([C@H](C)CO)C(=O)c2cccc(NS(=O)(=O)c3cccs3)c2O[C@@H]1CN(C)C(=O)Nc1cccc2ccccc12,26.7%
11,CNC[C@@H]1Oc2ccc(NC(=O)C3CCCCC3)cc2CC(=O)N([C@@H](C)CO)C[C@H]1C,-6.19%
12,Cc1c(NC(=O)CSc2cccc3cccnc23)c(=O)n(-c2ccccc2)n1C,93.2% (active)
13,CCN(CC)CCOc1ccc2c(c1)C(=NNC(=O)c1ccccn1)c1cc(OCCN(CC)CC)ccc1-2,58.8% (active)
14,COc1cc(C2c3cc4c(cc3C(O)C3COC(=O)C23)OCO4)cc(OC)c1OC (centres undefined),-5.89%
15,COc1ccc(C)cc1NC(=O)CSc1nnc2ccc(-c3ccccn3)nn12,12.1%
16,O=c1cc(CCl)nc2scc(-c3ccccc3)n12,-9.12%
17,COc1ccc(Cc2nnc(N/N=C/c3ccccc3O)[nH]c2=O)cc1OC,58.3% (active)
18,O=C(C[C@@H]1C[C@H]2c3cc(NC(=O)Nc4ccccc4F)ccc3O[C@H]2[C@@H](CO)O1)NCc1ccncc1,-5.98%
19,COc1c(O)ccc2c1CN1CCc3cc4c(cc3C1C2)OCO4 (centres undefined),59.9% (active)
20,COC(=O)C1=C(C)NC2=C(C(=O)c3ccccc32)C1c1ccc(-c2ccc(C(=O)O)cc2)o1 (centres undefined),65.4% (active)
21,CN1C[C@H]2[C@@H](c3ccccc31)[C@@H](CO)N2C(=O)Nc1ccccc1,-0.471%
22,CCC(=O)N[C@H]1CC[C@H](CCn2cc(-c3cccc(OC)c3)nn2)O[C@H]1CO,-6.96%
23,COc1ccccc1NC(=O)N[C@H]1CC[C@H](CCNC(=O)Cc2ccccn2)O[C@@H]1CO,6.44%
24,Cc1nn(C)cc1/C=C1\CCC/C(=C\c2cn(C)nc2C)C1=O,2.65%
